# Measured values from PubChem BioAssay (NCATS).
# Inconclusive results are not listed. Activity calls are given as the source filed them. Unless noted, calls come from the whole dose curve; as a rule, active = well fitted curve in either direction with a large enough effect (not every such curve was filed as active); inconclusive = small, poorly fitted or top-dose-only effect, or another doubt; inactive = flat fitted curve, though single readings scatter.
# Experiments:
# [1] = molecular target: Lysosomal acid glucosylceramidase (Homo sapiens) (UniProt P04062); assay: Glucocerebrosidase-p2 (AID 348; in the data active = potency below about 10 µM; note: potency is the fitted concentration of half-maximal effect); conditions: purified GBA, blue fluorogenic substrate, 40 min
# Lysosomal acid glucosylceramidase (Homo sapiens), sequence (P04062 whole entry, looked up): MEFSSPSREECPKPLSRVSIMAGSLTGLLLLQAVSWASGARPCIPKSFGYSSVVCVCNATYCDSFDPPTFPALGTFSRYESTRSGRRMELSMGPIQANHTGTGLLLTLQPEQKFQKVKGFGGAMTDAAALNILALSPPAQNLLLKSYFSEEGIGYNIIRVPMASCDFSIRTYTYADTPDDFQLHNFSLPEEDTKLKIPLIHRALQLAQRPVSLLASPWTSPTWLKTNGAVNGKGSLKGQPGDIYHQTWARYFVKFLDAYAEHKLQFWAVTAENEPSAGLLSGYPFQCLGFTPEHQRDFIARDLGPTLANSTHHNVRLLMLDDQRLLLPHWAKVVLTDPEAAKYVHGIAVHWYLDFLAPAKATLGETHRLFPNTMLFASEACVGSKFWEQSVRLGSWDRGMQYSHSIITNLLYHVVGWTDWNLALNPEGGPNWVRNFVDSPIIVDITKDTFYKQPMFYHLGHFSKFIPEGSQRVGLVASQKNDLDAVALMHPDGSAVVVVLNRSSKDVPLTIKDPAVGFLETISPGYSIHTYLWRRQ
# How it was run: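 Compounds titrated from 0.6 nM upwards against 0.2 nM enzyme in pH 5.9 citric acid/KH2PO4, taurocholate, tween-20; blue fluorogenic substrate 80 uM, 40 min room temperature, stopped and read Ex 365/Em 440 for AC50.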
# [2] = AP1 Signaling Pathway (AID 357); conditions: ME-180 AP-1-bla reporter, EGF-induced, beta-lactamase ratio, 5 h; at 7.69 µM (top of the series) unless noted; note: % is set by controls: 0 for no effect and ±100 for the full control effect
# How it was run: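 Modulation of EGF-driven AP-1 transcription was assessed with a beta-lactamase reporter in ME-180 cells. Compound and EC50 EGF were co-incubated 5 hours at 37 °C before 2.5-hour CCF4 loading at room temperature and dual-emission reading.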
# [3] = molecular target: Cytochrome P450 1A2 (Homo sapiens) (UniProt P05177); assay: p450-cyp1a2 (AID 410; calls by dose curve; note: potency is the fitted concentration of half-maximal effect;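 for activity change, negative = inhibition: -100% = full effect of reference inhibitor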); conditions: recombinant CYP1A2, luciferin-ME demethylation, luminescence; series mostly up to 57 µM
# Cytochrome P450 1A2 (Homo sapiens), sequence (P05177 whole entry, looked up): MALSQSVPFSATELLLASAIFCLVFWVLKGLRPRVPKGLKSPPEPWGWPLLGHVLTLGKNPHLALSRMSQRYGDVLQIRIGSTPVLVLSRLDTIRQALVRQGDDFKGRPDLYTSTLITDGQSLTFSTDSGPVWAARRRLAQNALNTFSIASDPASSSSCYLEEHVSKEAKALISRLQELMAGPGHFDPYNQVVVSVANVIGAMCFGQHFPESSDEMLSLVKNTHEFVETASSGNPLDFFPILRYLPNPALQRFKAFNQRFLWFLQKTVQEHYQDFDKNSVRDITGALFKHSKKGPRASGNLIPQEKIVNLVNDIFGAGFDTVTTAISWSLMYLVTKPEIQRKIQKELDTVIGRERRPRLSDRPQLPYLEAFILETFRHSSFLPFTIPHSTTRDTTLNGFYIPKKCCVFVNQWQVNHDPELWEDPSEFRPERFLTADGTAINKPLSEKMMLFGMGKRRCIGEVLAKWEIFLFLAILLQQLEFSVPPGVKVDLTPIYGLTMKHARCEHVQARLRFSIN
# How it was run: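 Luminescent readout of luciferin formed from Luciferin-ME by human CYP1A2; data normalized against complete inhibition by 57 uM furafylline. Enzyme 20nM, substrate 100uM at Km, 100mM KPO4 buffer, 60 min reaction at room temperature.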
# [4] = Stat Signaling Pathway (AID 446); conditions: ME-180 SIE beta-lactamase reporter, IL-6 stimulated, 5 h; at 7.69 µM (top of the series) unless noted;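 note: ME-180 cervical cancer cells given 40 pM IL-6 alongside compound; SIE-controlled beta-lactamase reporter measured as 460/530 nm FRET emission ratio; % is set by controls: 0 for no effect and ±100 for the full control effect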
# How it was run: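 Screening format detects activators and inhibitors alike: ME-180 SIE-bla cells stimulated at 40 pM IL-6 for 5 hrs with compound, then dual-emission beta-lactamase read at 405 nm excitation.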
# [5] = molecular target: Glucocorticoid receptor (Homo sapiens) (UniProt P04150); assay: GR-EFC Redistribution (AID 451; calls by dose curve; note: potency is the fitted concentration of half-maximal effect); conditions: CHO-K1 GR-EFC translocation, beta-gal luminescence, 2 h
# Glucocorticoid receptor (Homo sapiens), sequence (P04150 whole entry, looked up, the tested form may be a part): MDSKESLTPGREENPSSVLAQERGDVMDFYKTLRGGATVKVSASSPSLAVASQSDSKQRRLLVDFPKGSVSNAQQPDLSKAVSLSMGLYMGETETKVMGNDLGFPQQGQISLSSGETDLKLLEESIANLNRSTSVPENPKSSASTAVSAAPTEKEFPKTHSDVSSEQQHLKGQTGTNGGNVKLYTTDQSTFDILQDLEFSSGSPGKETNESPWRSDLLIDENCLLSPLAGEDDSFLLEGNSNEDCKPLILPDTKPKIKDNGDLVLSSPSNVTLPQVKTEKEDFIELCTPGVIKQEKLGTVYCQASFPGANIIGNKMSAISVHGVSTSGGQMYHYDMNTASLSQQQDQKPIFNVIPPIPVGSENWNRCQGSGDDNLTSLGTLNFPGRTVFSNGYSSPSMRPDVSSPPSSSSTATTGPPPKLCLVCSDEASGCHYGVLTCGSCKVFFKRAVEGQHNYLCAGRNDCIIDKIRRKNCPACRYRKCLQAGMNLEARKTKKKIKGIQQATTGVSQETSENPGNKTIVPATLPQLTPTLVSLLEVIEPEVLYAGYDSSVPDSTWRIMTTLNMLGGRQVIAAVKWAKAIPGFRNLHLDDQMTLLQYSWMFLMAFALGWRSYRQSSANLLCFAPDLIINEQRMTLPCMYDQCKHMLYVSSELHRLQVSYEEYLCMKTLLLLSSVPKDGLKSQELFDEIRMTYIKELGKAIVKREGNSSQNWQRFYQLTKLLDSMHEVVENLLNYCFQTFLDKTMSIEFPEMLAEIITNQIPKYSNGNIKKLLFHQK
# How it was run: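 CHO-K1 cells stably expressing nuclear-localized β-gal enzyme acceptor and GR fused C-terminally to the enzyme donor fragment; ligand-driven nuclear translocation restores β-gal by complementation. Compounds titrated up to 46 uM final, 2 h at 37 °C; luminescence read.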
# [6] = molecular target: Mitogen-activated protein kinase 10 (Mus musculus) (UniProt Q61831); assay: JNK3 AlphaScreen Assay (AID 530); conditions: JNK3 lysate, c-Jun phosphorylation; series mostly up to 57.1 µM;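 note: kinase came from lysate of stimulated human HepG2 cells; signal reports phosphorylation of biotinylated GST-cJun 1-79 at Ser73 with 10 µM ATP; % is set by controls: 0 for no effect and ±100 for the full control effect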
# How it was run: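 Inhibitors reduce antibody binding to phosphorylated biotin-cJun, lowering AlphaScreen luminescence. Lysates from HepG2 cells pre-activated by IL-1beta plus TNF-alpha supplied JNK3; compounds were titrated.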
# [7] = molecular target: 3',5'-cyclic-AMP phosphodiesterase 4B (Homo sapiens) (UniProt Q07343); assay: qHTS Assay for Inhibitors of PDE-IV (AID 607; active = well fitted activation curve with a large enough effect in the main read-out, with a control signal flat, not every such curve was filed as active; note: % of control where 0% means no effect); conditions: HEK293 ACTOne CNG channel cells, membrane potential fluorescence; series mostly up to 22.9 µM
# 3',5'-cyclic-AMP phosphodiesterase 4B (Homo sapiens), sequence (Q07343 whole entry, looked up): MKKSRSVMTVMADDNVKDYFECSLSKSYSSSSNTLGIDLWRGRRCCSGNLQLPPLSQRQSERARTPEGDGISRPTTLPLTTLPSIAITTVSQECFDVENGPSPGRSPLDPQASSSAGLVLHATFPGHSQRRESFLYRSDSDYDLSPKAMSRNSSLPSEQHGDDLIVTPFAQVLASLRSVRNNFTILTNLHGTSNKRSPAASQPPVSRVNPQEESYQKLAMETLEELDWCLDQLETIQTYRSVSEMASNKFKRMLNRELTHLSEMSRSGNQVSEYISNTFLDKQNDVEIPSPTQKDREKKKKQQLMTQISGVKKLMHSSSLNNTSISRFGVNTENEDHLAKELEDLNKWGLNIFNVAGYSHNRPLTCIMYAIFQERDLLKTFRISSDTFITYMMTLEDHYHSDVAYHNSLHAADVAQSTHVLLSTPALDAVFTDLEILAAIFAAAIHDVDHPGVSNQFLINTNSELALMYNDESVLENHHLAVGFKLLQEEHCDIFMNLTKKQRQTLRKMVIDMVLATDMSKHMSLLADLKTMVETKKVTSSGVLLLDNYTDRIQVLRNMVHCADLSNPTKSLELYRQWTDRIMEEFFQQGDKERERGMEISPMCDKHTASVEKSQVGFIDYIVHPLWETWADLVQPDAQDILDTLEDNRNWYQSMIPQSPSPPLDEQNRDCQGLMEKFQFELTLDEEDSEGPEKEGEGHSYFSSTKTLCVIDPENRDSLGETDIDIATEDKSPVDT
# How it was run: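 The readout is membrane depolarisation from a cAMP-sensing CNG channel, detected with a potential dye at ex 535/em 590. Cells were HEK293-derived (endogenous PDE-IV) at 1000 cells/well, titrated up to 22.9 uM final.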
# [8] = molecular target: Cytochrome P450 3A4 (Homo sapiens) (UniProt P08684); assay: qHTS Assay for Inhibitors and Substrates of Cytochrome P450 3A4 (AID 884; active = well fitted curve in the direction sought with a large enough effect; an effect the other way counts as inactive or inconclusive; note: nearly all actives have a fitted effect of over 50% in size; note: potency is the fitted concentration of half-maximal effect); conditions: recombinant CYP3A4, Luciferin-PPXE luminescence; series mostly up to 57.1 µM
# Cytochrome P450 3A4 (Homo sapiens), sequence (P08684 whole entry, looked up): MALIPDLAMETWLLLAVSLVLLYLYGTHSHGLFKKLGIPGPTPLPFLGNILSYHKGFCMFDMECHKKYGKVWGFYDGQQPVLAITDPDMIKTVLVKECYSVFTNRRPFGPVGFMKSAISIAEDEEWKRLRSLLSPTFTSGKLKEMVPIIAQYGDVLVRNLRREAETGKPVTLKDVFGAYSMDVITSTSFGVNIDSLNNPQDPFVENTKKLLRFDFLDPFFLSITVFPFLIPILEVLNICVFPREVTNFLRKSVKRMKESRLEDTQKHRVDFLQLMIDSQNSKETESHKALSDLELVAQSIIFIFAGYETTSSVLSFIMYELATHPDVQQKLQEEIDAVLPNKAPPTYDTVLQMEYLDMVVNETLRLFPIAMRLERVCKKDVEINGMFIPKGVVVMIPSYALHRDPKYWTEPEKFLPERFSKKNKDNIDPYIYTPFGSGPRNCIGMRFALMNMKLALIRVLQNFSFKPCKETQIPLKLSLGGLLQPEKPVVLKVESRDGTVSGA
# How it was run: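 20 nM human CYP3A4 with 25 uM Luciferin-PPXE (at KM) in 200 mM KPO4, preincubated 10 min with compound; NADPH regeneration started a 60 min RT reaction. Luciferin detected by luminescence, normalized to 57 uM ketoconazole as full inhibition.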
# [9] = molecular target: Cytochrome P450 3A4 (Homo sapiens) (UniProt P08684); assay: qHTS Assay for Activators of Cytochrome P450 3A4 (AID 885; active = well fitted curve in the direction sought with a large enough effect; an effect the other way counts as inactive or inconclusive; note: nearly all actives have a fitted effect of over 65% in size); conditions: recombinant CYP3A4, Luciferin-PPXE luminescence, 60 min; series mostly up to 57.1 µM
# How it was run: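 Steps: enzyme/substrate mix dispensed; compound added, 10 min RT; NADPH regeneration solution added, 60 min RT; luciferin detection buffer stops reaction; 20 min later luminescence measured.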
# [10] = qHTS Assay for Lipid Storage Modulators (AID 1519; calls by dose curve); conditions: Drosophila S3 cells, BODIPY lipid droplet/cell ratio, laser cytometry, cells loaded with oleic acid; for activity change, negative = inhibition: at 57.5 µM (top of the series)
# How it was run: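 Cells seeded at 5,000 per well were treated with compounds over a concentration series and loaded with oleic acid (400 uM, as added). Lipid droplet fluorescence (488 nm excitation, 500-530 nm channel) was read by laser-scanning cytometry and normalized to 20 uM Triacsin C.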
# [11] = molecular target: Glucocorticoid receptor (Homo sapiens) (UniProt P04150); assay: GR-GFP Redistribution (AID 450;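 active = compounds whose dose series gives a full or clear partial fitted curve of increased nuclear translocation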; note: potency is the fitted concentration of half-maximal effect); conditions: U2OS GR-GFP nuclear translocation, laser cytometry, 2 h
# [12] = Confirmation and Secondary Assay for Modulators of Hemoglobin Beta Chain Splicing at IVS2 654 locus (AID 910; active = well fitted curve in the direction sought with a large enough effect; an effect the other way counts as inactive or inconclusive;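 note: per-well total GFP intensity by laser scanning cytometry after 2-day treatment; % of control where 0% means no effect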); conditions: HeLa EGFP-654 splicing reporter, GFP fluorescence, 48 h; series mostly up to 38.3 µM
# How it was run: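 HeLa cells stably carrying EGFP interrupted by mutant beta-globin IVS2-654 intron (CMV-driven) were treated with compound for 2 days at 37C; corrected splicing was scored as total peak GFP intensity per well (488 nm excitation, 500-520 nm emission).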
# [13] = molecular target: Ubiquitin carboxyl-terminal hydrolase 1 (Homo sapiens) (UniProt O94782); assay: Inhibitors of USP1/UAF1: Pilot qHTS (AID 504865; active = well fitted curve in the direction sought with a large enough effect; an effect the other way counts as inactive or inconclusive;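 note: rhodamine fluorescence freed from ubiquitin-rhodamine substrate followed over time; top concentration of the series differs between compounds; % is set by controls: 0 for no effect and ±100 for the full control effect; nearly all actives have a fitted effect of over 35% in size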); conditions: purified USP1/UAF1, Ub-rhodamine cleavage fluorescence; series mostly up to 54.9 µM
# Ubiquitin carboxyl-terminal hydrolase 1 (Homo sapiens), sequence (O94782 whole entry, looked up): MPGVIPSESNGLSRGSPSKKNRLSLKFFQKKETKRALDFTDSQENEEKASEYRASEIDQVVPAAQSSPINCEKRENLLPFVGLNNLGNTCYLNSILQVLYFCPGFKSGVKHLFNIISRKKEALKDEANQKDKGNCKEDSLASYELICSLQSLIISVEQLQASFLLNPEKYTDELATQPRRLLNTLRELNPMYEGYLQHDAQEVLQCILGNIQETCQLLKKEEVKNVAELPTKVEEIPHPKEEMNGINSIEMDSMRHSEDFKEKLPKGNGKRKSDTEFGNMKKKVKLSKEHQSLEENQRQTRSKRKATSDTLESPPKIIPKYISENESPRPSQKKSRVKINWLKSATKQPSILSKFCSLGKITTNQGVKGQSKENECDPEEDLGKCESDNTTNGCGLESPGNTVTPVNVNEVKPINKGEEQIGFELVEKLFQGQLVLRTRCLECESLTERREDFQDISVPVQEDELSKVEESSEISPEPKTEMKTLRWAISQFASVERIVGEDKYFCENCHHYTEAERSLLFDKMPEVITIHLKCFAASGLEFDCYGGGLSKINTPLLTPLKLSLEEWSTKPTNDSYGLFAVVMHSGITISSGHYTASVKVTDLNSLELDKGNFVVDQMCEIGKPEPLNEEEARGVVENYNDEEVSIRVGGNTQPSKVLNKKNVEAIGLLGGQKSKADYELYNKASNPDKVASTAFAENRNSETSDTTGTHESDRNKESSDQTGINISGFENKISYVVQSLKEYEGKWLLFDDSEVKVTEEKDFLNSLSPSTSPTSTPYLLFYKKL
# How it was run: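 USP1/UAF1 complex (1nM) preincubated with compound 15 min at room temperature, then Ub-Rho substrate (150nM final) added. Fluorescence read kinetically at 480/540 nm, 6 reads every 60 seconds. Buffer: 50mM HEPES pH 7.8, 0.5mM EDTA, 0.1 mg/ml BSA, 1mM TCEP, 0.01% Tween-20.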
# [14] = NFAT Signaling Pathway (AID 444); conditions: Jurkat NFAT-bla M1, carbachol, beta-lactamase ratio, 5 h; at 7.69 µM (top of the series) unless noted;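 note: carbachol stimulus at about its EC50 of 1 µM final; % is set by controls: 0 for no effect and ±100 for the full control effect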
# How it was run: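 Jurkat cells carrying an NFAT-driven β-lactamase reporter and co-transfected muscarinic M1 receptor were treated with compound plus carbachol (1 uM final, an EC50 level) for 5 h at 37 °C. CCF4 loading followed for 1 h at RT; 460/530 nm ratio gave %activity.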
# [15] = Confirmation and Secondary Assay for Modulators of Hemoglobin Beta Chain Splicing at IVS2 705 locus (AID 930; active = well fitted curve in the direction sought with a large enough effect; an effect the other way counts as inactive or inconclusive;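 note: HeLa cells stably expressing the EGFP-705 splicing reporter; GFP fluorescence per well restored by corrected splicing of the IVS2-705 intron in EGFP; % of control where 0% means no effect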); conditions: HeLa EGFP-705 splicing reporter, GFP fluorescence, 48 h; series mostly up to 38.3 µM
# How it was run: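 Fluorescence gain (488 nm laser, 500-520 nm PMT) reflects restored correct splicing of a mutant IVS2-705 intron inside EGFP in stably transfected HeLa cells after 2-day compound treatment.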
# [16] = measured here: cell count channel max response
# [17] = measured here: lipid channel max response
SMILES,Potency [1],"activity change, negative = inhibition [2]",Potency [3],"activity, negative = inhibition [4]",Potency [5],Potency [6],Potency [7],Potency [8],Potency [9],"activity change, negative = inhibition [10]","max response [10, 16]","max response [10, 17]",Potency [11],Potency [12],Potency [13],"activity change, negative = inhibition [14]",outcome [15]
O=C(c1cc(C(F)(F)F)cc(C(F)(F)F)c1)N1CCC[C@@]2(CCN(c3ccncc3)C2)C1,> 11.4 µM (inactive),6.68% (inactive),inactive,1.59% (inactive),> 46 µM (inactive),inactive,inactive,6.31 µM (active),inactive,1.83% (inactive),-11%,-5.86%,,,,,
Cc1cccc(CNc2ccnc(-c3ccc(C(=O)N(C)C)cc3)n2)c1,> 11.4 µM (inactive),-17.2% (inactive),25.1 µM (active),-2.13% (inactive),> 46 µM (inactive),inactive,,inactive,,7.06% (inactive),-6.92%,0.35%,> 46 µM (inactive),inactive,inactive,,
N#Cc1ccccc1-c1cncnc1NCc1cccnc1,> 11.4 µM (inactive),-25.2% (inactive),0.0631 µM (active),,> 46 µM (inactive),inactive,inactive,,inactive,4.31% (inactive),7.61%,12.5%,,,inactive,5.72% (inactive),inactive
COc1ccccc1CN1CC[C@@]2(CCCN(C(=O)c3cc(C(F)(F)F)cc(C(F)(F)F)c3)C2)C1,> 11.4 µM (inactive),-0.111% (inactive),15.8 µM (active),4.98% (inactive),> 46 µM (inactive),inactive,inactive,,,2.5% (inactive),2.09%,7.48%,,,,,
c1ccc(-c2ccc(N3CC[C@@]4(CCCNC4)C3)cc2)cc1,> 11.4 µM (inactive),16.6% (inactive),12.6 µM (active),,> 46 µM (inactive),inactive,inactive,,,4.33% (inactive),9.08%,15.2%,,,,10.5% (inactive),
N#CCCn1c(=O)c(-c2ccc(Cl)cc2)nc2cnc(Oc3cccc(Cl)c3)nc21,> 11.4 µM (inactive),23.4% (inactive),inactive,,> 46 µM (inactive),inactive,inactive,,,4.13% (inactive),4.81%,10.2%,> 9.22 µM (inactive),,,14.7% (inactive),
FC(F)(F)c1cc(CN2CCC3(CCNCC3)CC2)cc(C(F)(F)F)c1,> 11.4 µM (inactive),3.22% (inactive),inactive,1.83% (inactive),> 46 µM (inactive),inactive,inactive,,inactive,-1.92% (inactive),-8.05%,-9.72%,,,,9.54% (inactive),
